Data published in PubChem BioAssay.

experiment: compound binding in COS7 lysate, probe aLAP1, primary screen, cell lysate, small-molecule microarray (AID 1124); details: probe aLAP1, fluorescence, higher = more signal;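 note: lysate comes from COS7 cells expressing LAP1 and is applied at 0.3 µg/mL; score merges spot fluorescence near 667 nm with signal-to-noise over triplicate slides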

Row | SMILES | composite z-score
1 | COCCOC(=O)N1C(=O)[C@@]2(c3cc(C#CC4(O)CCCCCC4)ccc31)[C@H](c1ccccc1OCCO)N1[C@H](c3ccccc3)[C@H](c3ccccc3)OC(=O)[C@H]1[C@@H]2C(=O)N1CCc2cc(OC)c(OC)cc2C1 | 0.612
2 | [N-]=[N+]=NCc1ccccc1[C@H]1OC(c2ccc(OCCCO)cc2)=N[C@@]1(Cc1ccccc1)C(=O)N1CCCCC1 | 0.284
3 | COCCOC(=O)N1C(=O)[C@@]2(c3cc(C#CC4=CCCCC4)ccc31)[C@H](c1ccc(OCCO)cc1)N1[C@H](c3ccccc3)[C@H](c3ccccc3)OC(=O)[C@H]1[C@@H]2C(=O)N1CCc2cc(OC)c(OC)cc2C1 | 0.868
4 | COCC(=C=CC[C@H](O)c1cccc(OCCO)c1)CCO | -0.0637
5 | C=CC[C@]1(C(=O)NCc2ccccc2)N=C(c2ccc(OCCCO)cc2)O[C@H]1c1ccccc1CN=[N+]=[N-] | 0.403
6 | C=C(CCCC)C(=O)CC[C@@H](OC(C)=O)c1ccc(CO)o1 | -0.0353
7 | COc1ccc(C(=O)Nc2cccc(CN3C(=O)[C@]4(O[C@H](CCn5cc(CCO)nn5)[C@@H]([Si](C)(C)c5ccc(OC)cc5)[C@@H]4C)c4ccccc43)c2)cc1 | -0.0719
8 | COC(=O)c1c(CC[C@@H](CO)NC(=O)N[C@@H](Cc2ccccc2)Cn2cc(-c3ccccn3)nn2)oc(C(=O)N2CCOCC2)c1C(=O)OC | -0.425
9 | C=CCN1C(=O)[C@]2(O[C@H](CCO)[C@@H]([Si](C)(C)c3ccc(OC)cc3)[C@@H]2C)c2cc(N(C=O)c3ccccc3)ccc21 | 0.398
10 | [N-]=[N+]=Nc1ccccc1[C@H]1OC(c2ccc(OCCCO)cc2)=N[C@@]1(CCS(=O)(=O)c1ccccc1)C(=O)NCc1ccccc1 | 0.403
